Data reported in PubChem BioAssay (Tox21).
Results filed as inconclusive are left out. A call without a number means that no potency is given here. Active and inactive are the calls of the source. Unless noted, calls come from the whole dose curve; as a rule, active = well fitted curve in the direction sought with a large enough effect in the repeat runs; inconclusive = weak or mixed curves; inactive = no such curve, though single readings can be large; an effect the other way counts as inactive or inconclusive.

Tests used:
[1] = molecular target: Acetylcholinesterase (Homo sapiens) (UniProt P22303); assay: Acetylcholinesterase (AChE) small molecule antagonists: fluorescence cell-based qHTS assay (AID 1347398; calls by dose curve; note: nearly all actives have a fitted effect of over 50% in size; note: potency is the fitted concentration of half-maximal effect); conditions: Potency: AChE activity
Sequence of Acetylcholinesterase (Homo sapiens) (P22303 whole entry, looked up): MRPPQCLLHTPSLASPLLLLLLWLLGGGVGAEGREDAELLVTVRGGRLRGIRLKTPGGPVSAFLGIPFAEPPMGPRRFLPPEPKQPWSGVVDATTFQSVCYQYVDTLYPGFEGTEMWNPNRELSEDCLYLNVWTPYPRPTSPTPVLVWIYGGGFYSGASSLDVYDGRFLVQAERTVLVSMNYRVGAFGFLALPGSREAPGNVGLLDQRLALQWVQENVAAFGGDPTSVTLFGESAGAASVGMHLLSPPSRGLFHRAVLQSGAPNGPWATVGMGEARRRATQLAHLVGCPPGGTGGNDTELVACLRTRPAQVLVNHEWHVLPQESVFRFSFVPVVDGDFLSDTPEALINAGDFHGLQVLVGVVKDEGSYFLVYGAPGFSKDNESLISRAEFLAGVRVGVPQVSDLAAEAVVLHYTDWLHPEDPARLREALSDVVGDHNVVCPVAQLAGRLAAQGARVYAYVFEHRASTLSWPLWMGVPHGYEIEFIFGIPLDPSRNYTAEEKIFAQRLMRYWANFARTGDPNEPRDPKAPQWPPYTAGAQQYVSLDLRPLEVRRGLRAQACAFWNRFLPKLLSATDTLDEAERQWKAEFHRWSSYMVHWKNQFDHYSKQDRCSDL
How it was run: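 Cells (SH-SY5Y) attached overnight, were dosed with compound or DMSO vehicle for 30 min at 37 C, and then incubated 40 min at room temperature with acetylthiocholine and Thiolite Green; green fluorescence indexed AChE activity.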

[2] = molecular target: Acetylcholinesterase (Homo sapiens) (UniProt P22303); assay: Acetylcholinesterase (AChE) small molecule antagonists: enzyme-based qHTS assay with human liver microsomes (AID 1347399; calls by dose curve; note: nearly all actives have a fitted effect of over 60% in size); conditions: Potency: qHTS inhibition
How it was run: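 Recombinant human AChE (50 mU/mL in the enzyme mix) and human liver microsomes (0.25 mg/mL final) were preincubated with compound and NADPH (0.25 mg/mL final) for 30 min at 37 C. Acetylthiocholine/DTNB was then added; thiocholine was read colorimetrically after 10 min at room temperature.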

[3] = molecular target: Cytochrome P450 2C19 (Homo sapiens) (UniProt P33261); assay: Cytochrome P450 Family 2 Subfamily C Member 19 (CYP2C19) small molecule antagonists: luciferase reporter qHTS assay (AID 1671197); note: nearly all actives have a fitted effect of over 65% in size; note: potency is the fitted concentration of half-maximal effect
Sequence of Cytochrome P450 2C19 (Homo sapiens) (P33261 whole entry, looked up): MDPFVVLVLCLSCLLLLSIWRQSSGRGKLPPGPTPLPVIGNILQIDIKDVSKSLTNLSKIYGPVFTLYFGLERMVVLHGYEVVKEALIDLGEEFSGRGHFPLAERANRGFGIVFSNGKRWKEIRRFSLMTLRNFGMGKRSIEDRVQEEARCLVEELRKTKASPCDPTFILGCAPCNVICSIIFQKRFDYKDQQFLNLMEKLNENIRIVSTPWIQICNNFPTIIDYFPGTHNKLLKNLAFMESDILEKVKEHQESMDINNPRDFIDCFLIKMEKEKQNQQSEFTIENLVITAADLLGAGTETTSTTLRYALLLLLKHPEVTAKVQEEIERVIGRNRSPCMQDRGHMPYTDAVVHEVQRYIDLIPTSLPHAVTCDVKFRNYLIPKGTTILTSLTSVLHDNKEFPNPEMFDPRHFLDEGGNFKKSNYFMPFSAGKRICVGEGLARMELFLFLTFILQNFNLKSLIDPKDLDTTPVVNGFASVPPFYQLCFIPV
How it was run: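 Light output is proportional to CYP2C19 activity: proluciferin substrate is converted to luciferin, then detected by a luciferin detection reagent that also stops the 1 h, 37C NADPH-driven reaction. Ketoconazole serves as positive control.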

[4] = molecular target: Cytochrome P450 2C9 (Homo sapiens) (UniProt P11712); assay: Cytochrome P450 Family 2 Subfamily C Member 9 (CYP2C9) small molecule antagonists: luciferase reporter qHTS assay (AID 1671198); note: nearly all actives have a fitted effect of over 50% in size; note: potency is the fitted concentration of half-maximal effect
Sequence of Cytochrome P450 2C9 (Homo sapiens) (P11712 whole entry, looked up): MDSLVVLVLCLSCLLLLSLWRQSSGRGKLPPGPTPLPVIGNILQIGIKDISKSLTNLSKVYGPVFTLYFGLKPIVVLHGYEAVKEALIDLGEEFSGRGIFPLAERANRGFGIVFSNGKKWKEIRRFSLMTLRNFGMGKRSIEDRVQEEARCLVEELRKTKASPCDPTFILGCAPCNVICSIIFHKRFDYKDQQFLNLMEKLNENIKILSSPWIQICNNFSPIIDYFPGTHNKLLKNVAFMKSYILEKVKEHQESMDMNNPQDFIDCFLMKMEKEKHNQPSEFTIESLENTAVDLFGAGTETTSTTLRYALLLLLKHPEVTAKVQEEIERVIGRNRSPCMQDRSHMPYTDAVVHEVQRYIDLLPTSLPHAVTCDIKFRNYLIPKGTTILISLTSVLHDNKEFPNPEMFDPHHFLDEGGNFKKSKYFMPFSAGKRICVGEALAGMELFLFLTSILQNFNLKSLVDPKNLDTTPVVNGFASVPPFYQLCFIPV
How it was run: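 P450-Glo proluciferin substrate with CYP2C9 enzyme; 10 min RT preincubation, then NADPH regeneration 1 h at 37C; luciferin detection reagent 20 min RT, luminescence in relative luminescence units.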

[5] = molecular target: Voltage-gated inwardly rectifying potassium channel KCNH2 (Homo sapiens) (UniProt Q12809); assay: Human Ether-a-go-go-Related Gene (hERG) channel small molecule antagonists: fluorescence cell-based qHTS assay (AID 1671200); note: nearly all actives have a fitted effect of over 50% in size; note: potency is the fitted concentration of half-maximal effect
Sequence of Voltage-gated inwardly rectifying potassium channel KCNH2 (Homo sapiens) (Q12809 whole entry, looked up): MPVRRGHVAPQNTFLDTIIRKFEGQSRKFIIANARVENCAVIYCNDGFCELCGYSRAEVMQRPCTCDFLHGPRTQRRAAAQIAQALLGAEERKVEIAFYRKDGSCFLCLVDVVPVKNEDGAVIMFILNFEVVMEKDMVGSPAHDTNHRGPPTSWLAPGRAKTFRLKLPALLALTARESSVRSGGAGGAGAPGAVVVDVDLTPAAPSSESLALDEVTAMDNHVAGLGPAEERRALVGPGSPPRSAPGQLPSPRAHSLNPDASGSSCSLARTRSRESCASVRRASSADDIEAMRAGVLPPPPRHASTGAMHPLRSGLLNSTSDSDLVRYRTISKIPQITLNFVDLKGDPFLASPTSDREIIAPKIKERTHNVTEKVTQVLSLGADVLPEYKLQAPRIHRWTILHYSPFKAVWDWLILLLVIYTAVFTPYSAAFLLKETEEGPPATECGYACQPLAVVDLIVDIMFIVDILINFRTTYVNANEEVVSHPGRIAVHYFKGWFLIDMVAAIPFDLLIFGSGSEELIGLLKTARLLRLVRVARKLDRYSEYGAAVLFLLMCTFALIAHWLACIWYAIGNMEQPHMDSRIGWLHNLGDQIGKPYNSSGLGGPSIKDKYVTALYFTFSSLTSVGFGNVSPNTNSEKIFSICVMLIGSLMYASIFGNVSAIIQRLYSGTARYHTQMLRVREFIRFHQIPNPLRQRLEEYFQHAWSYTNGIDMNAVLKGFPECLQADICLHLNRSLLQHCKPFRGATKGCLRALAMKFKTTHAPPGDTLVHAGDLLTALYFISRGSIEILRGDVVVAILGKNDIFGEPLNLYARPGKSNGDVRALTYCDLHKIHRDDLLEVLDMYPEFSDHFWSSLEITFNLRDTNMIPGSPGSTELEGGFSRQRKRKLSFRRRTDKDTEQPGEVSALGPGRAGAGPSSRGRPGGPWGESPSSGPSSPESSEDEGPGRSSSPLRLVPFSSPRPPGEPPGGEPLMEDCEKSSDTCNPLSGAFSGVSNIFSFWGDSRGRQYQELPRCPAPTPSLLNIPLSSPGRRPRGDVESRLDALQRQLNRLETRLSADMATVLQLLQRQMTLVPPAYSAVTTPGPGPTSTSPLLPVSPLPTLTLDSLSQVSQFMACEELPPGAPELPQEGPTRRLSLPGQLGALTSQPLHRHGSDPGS
How it was run: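 Cell line hERG-U2OS; dye FluxOR II, 1 h RT dark; Tl+ stimulus; ex 480/em 540 nm, read each second for 2 min.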

[6] = molecular target: Cytochrome P450 1A2 (Homo sapiens) (UniProt P05177); assay: Cytochrome P450 Family 1 Subfamily A Member 2 (CYP1A2) small molecule antagonists: luciferase reporter qHTS assay (AID 1671199); note: nearly all actives have a fitted effect of over 50% in size; note: potency is the fitted concentration of half-maximal effect
Sequence of Cytochrome P450 1A2 (Homo sapiens) (P05177 whole entry, looked up): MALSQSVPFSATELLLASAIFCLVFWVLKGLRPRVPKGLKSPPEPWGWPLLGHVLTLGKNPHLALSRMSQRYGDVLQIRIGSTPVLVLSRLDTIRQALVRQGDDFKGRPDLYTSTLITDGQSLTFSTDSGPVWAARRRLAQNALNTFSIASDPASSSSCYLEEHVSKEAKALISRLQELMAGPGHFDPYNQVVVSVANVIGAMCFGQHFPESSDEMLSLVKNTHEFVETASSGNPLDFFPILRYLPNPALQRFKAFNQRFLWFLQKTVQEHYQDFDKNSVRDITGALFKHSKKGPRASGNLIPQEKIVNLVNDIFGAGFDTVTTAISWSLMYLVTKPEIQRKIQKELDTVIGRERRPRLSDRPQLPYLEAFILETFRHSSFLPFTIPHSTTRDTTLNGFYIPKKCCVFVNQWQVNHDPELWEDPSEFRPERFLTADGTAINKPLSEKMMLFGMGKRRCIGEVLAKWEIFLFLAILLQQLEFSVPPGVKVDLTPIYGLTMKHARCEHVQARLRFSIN
How it was run: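 Luminescence readout (relative luminescence units) after luciferin detection reagent, 20 min RT. Preceded by 1 h room-temperature CYP1A2 reaction with NADPH regeneration solution following 10 min compound preincubation with enzyme and proluciferin substrate. Furafylline positive control.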

[7] = molecular target: Cytochrome P450 3A4 (Homo sapiens) (UniProt P08684); assay: Cytochrome P450 Family 3 Subfamily A Member 4 (CYP3A4) small molecule antagonists: luciferase reporter qHTS assay (AID 1671201); note: nearly all actives have a fitted effect of over 50% in size; note: potency is the fitted concentration of half-maximal effect
Sequence of Cytochrome P450 3A4 (Homo sapiens) (P08684 whole entry, looked up): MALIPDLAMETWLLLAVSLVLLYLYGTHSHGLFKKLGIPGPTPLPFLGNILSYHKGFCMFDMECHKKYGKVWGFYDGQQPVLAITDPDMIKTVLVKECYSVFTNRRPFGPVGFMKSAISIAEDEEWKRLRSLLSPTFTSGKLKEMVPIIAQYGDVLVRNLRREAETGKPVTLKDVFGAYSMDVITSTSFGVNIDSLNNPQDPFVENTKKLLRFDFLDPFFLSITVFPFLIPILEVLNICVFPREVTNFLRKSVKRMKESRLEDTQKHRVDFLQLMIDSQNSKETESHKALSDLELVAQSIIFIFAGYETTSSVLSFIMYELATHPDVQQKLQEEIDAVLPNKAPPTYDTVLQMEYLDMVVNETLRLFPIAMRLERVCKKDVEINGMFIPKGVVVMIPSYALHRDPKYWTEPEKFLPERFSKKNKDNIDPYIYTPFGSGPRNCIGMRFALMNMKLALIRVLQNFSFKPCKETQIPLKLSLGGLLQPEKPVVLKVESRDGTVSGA
How it was run: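 Room-temperature assay throughout: 10 min compound–enzyme/substrate preincubation, 1 h reaction after NADPH regeneration solution, 20 min detection. Luciferin formed from proluciferin substrate is quantified by luminescence.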

[8] = molecular target: Cytochrome P450 2D6 (Homo sapiens) (UniProt P10635); assay: Cytochrome P450 Family 2 Subfamily D Member 6 (CYP2D6) small molecule antagonists: luciferase reporter qHTS assay (AID 1671196); note: nearly all actives have a fitted effect of over 50% in size; note: potency is the fitted concentration of half-maximal effect
Sequence of Cytochrome P450 2D6 (Homo sapiens) (P10635 whole entry, looked up): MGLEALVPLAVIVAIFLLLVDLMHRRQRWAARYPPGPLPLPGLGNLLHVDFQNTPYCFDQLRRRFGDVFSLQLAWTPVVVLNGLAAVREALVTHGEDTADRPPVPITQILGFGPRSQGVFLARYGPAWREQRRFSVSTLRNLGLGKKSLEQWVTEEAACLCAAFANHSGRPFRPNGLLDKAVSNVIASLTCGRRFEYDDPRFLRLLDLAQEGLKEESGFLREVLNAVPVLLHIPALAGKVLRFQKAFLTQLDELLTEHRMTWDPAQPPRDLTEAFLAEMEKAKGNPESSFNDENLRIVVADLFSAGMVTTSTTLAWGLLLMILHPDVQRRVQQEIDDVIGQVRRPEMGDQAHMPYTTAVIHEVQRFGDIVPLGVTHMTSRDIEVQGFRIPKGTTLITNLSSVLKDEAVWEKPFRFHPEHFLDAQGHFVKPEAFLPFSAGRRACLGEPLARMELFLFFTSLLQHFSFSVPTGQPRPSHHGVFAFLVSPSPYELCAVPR
How it was run: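 Luminogenic proluciferin substrate, CYP2D6 enzyme; 10 min RT preincubation with compound, NADPH regeneration system added, 1 h RT. Stop/detection reagent, 20 min RT, luminescence read (RLU). Signal proportional to CYP activity.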

[9] = molecular target: Acetylcholinesterase (Homo sapiens) (UniProt P22303); assay: Acetylcholinesterase (AChE) small molecule antagonists: enzyme-based qHTS assay (AID 1347397; calls by dose curve; note: nearly all actives have a fitted effect of over 55% in size; note: potency is the fitted concentration of half-maximal effect); conditions: Potency: AChE enzyme activity inhibition
How it was run: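 In this quantitative HTS, compounds from the Tox21 10K collection were preincubated 30 min at ambient temperature with recombinant human AChE dispensed at 50 mU/mL. Hydrolysis of acetylthiocholine was then followed for 10 min by DTNB colour development.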

Row | SMILES | Potency [1] | Potency [2] | Potency [3] | Potency [4] | Potency [5] | Potency [6] | Potency [7] | Potency [8] | Potency [9]
1 | CC(C)=CC1C(C(=O)OC(C#N)c2cccc(Oc3ccccc3)c2)C1(C)C (stereo not drawn) | inactive | inactive | 31.7 µM (active) | 10 µM (active) | inactive | – | – | – | –
2 | CCC(C)Nc1c([N+](=O)[O-])cc(C(C)(C)C)cc1[N+](=O)[O-] (stereo not drawn) | inactive | inactive | 25.2 µM (active) | 35.6 µM (active) | – | 31.7 µM (active) | inactive | – | –
3 | Cc1cnc2c(C(=O)O)c(Cl)ccc2c1 | inactive | inactive | inactive | inactive | inactive | – | – | inactive | –
4 | O=[N+]([O-])c1cc(C(F)(F)F)c(Cl)c([N+](=O)[O-])c1Nc1ncc(C(F)(F)F)cc1Cl | – | inactive | 12.6 µM (active) | 0.564 µM (active) | – | 35.6 µM (active) | 20 µM (active) | – | inactive
5 | ClC1(Cl)C2(Cl)C3(Cl)C4(Cl)C(Cl)(Cl)C5(Cl)C3(Cl)C1(Cl)C5(Cl)C24Cl (stereo not drawn) | – | inactive | – | – | inactive | inactive | inactive | inactive | inactive
6 | CC1(C)[C@H](/C=C2\CCSC2=O)[C@@H]1C(=O)OCc1coc(Cc2ccccc2)c1 | inactive | inactive | 2.24 µM (active) | 1.26 µM (active) | inactive | 22.4 µM (active) | 3.99 µM (active) | 39.9 µM (active) | –
7 | CCC(OC(C)=O)C(CC(C)NC)(c1ccccc1)c1ccccc1 (stereo not drawn) | inactive | inactive | 32 µM (active) | inactive | 8.78 µM (active) | inactive | – | 14.3 µM (active) | –
8 | CNC(=O)/C=C(\C)OP(=O)(OC)OC | 31.7 µM (active) | inactive | – | inactive | inactive | 28.3 µM (active) | inactive | inactive | –
9 | CCCCCCC[CH2][Sn]([Cl])([Cl])[CH2]CCCCCCC | inactive | inactive | inactive | – | inactive | 35.6 µM (active) | inactive | – | –
10 | COP(=S)(OC)Oc1nc(Cl)c(Cl)cc1Cl | inactive | inactive | 79.6 µM (active) | 25.2 µM (active) | inactive | 44.8 µM (active) | – | inactive | –
11 | c1ccc(Nc2ccc(Nc3ccccc3)cc2)cc1 | inactive | inactive | 12.6 µM (active) | 11.2 µM (active) | 38.7 µM (active) | 31.6 µM (active) | 39.8 µM (active) | 39.8 µM (active) | –
12 | O=Cc1ccccc1 | inactive | inactive | inactive | inactive | inactive | inactive | inactive | inactive | –
13 | Cc1ccc(C)c2ccccc12 | inactive | inactive | inactive | inactive | inactive | inactive | inactive | inactive | –
14 | C#CCO | inactive | inactive | – | inactive | inactive | – | – | inactive | –
15 | CC(C)NCC(O)c1ccccc1Cl (stereo not drawn) | inactive | inactive | inactive | inactive | inactive | inactive | inactive | 7.76 µM (active) | –
16 | FC(F)C(F)(F)OCC(Cn1cncn1)c1ccc(Cl)cc1Cl (stereo not drawn) | inactive | inactive | – | 1.77 µM (active) | inactive | 7.06 µM (active) | 0.223 µM (active) | 11.2 µM (active) | –
17 | CC#C[C@]1(O)CC[C@H]2[C@@H]3C[C@H](C)C4=CC(=O)CC[C@]4(C)[C@H]3CC[C@@]21C | inactive | inactive | – | 17.4 µM (active) | inactive | inactive | – | inactive | –
18 | O=C(Nc1ccc(F)cc1F)c1cccnc1Oc1cccc(C(F)(F)F)c1 | inactive | inactive | – | – | inactive | 7.81 µM (active) | – | inactive | –
19 | COC(=O)c1ccccc1S(=O)(=O)NC(=O)Nc1nc(C)nc(OC)n1 | – | inactive | – | – | inactive | – | inactive | 8.88 µM (active) | inactive
20 | CNC(=O)O/N=C(\C)C(C)S(C)(=O)=O (stereo not drawn) | 447 µM (active) | inactive | inactive | inactive | inactive | inactive | – | – | –
21 | Nc1cc(Cl)ccc1Cl | inactive | inactive | inactive | inactive | inactive | 31.5 µM (active) | – | inactive | –
22 | CCC(C)Br (stereo not drawn) | inactive | inactive | – | inactive | inactive | inactive | – | – | –
23 | CCOP(=O)(Sc1ccccc1)Sc1ccccc1 | – | – | 8.94 µM (active) | 28.3 µM (active) | inactive | 10 µM (active) | inactive | 56.4 µM (active) | 17.8 µM (active)
24 | Nc1ccccc1-c1ccccc1 | inactive | inactive | – | 31.5 µM (active) | inactive | 35.4 µM (active) | – | 28.1 µM (active) | –
25 | CCNc1nc(NC(C)C(C)C)nc(SC)n1 (stereo not drawn) | inactive | inactive | 39.9 µM (active) | – | inactive | 25.2 µM (active) | – | inactive | –
26 | CC(Cl)CCl (stereo not drawn) | inactive | inactive | 70.8 µM (active) | inactive | inactive | inactive | – | inactive | –
